# Results taken from PubChem BioAssay AID493185 (National Center for Advancing Translational Sciences (NCATS), 2011).
# The source made the active and inactive calls. The call rests on the fitted dose curve; in most records, active means well fitted activation curve with a large enough effect; inconclusive means small, poorly fitted or top-dose-only effect; inactive means no such curve, though single readings can be large or run the other way.
# Test: Counterscreen for Identifying a Potential Treatment of Ataxia-Telangiectasia: Hit Validation; further: 0% is about no effect
# Conditions: cell-free AlphaLISA/AlphaScreen artifact counterscreen, PBS only, no cells; series mostly up to 76.9 µM; activation: at the top concentration
# How it was run: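 Without cells, compounds at up to 76.7 uM final were combined with premixed anti-pKAP1/anti-KAP1 AlphaLISA bead reagents, protease inhibitors and lysis buffer; signal read after 6 hr at 25C to flag assay-platform artifacts.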
row,Structure (SMILES),activation
1,Oc1cccc(NC(=S)N=Nc2c(O)[nH]c3ccccc23)c1,-13.1% (inactive)
2,Cc1nc2sc(C(N)=O)c(N)c2c2c1CCCC2,29.3% (inactive)
3,COc1ccc(-c2nn(C)c(=O)[nH]2)cc1,6.56% (inactive)
4,COc1ccc(C(CNC(=O)C(Cc2ccccc2)NC(N)=O)N(C)C)cc1 (centres undefined),7.52% (inactive)
5,Cc1ccc(C)c(-c2csc(Nc3ncccn3)n2)c1,0% (inactive)
6,O=[N+]([O-])c1ccc(F)cc1F,-4.1% (inactive)
7,CCOC(=O)c1cccc(N2C(=O)C3C4C=CC(CC4)C3C2=O)c1 (centres undefined),37.7% (inactive)
8,Cc1nn(CC(=O)N(C)Cc2ccc(F)cc2)c(C)c1[N+](=O)[O-],3.01% (inactive)
9,CCN(CC)c1ccc2c(Cl)c(Br)c(=O)oc2c1,48.9% (inactive)
10,COC(=O)Cc1ccc(NC(=S)NCCSc2ccc(Cl)cc2)cc1,3.08% (inactive)
11,CCN(CC)CCNC(=O)CCc1c(C)nc2c(c(C)nn2-c2ccc(C)cc2)c1C,17.7% (inactive)
12,O=C(CNCc1cccs1)Nc1cc(S(=O)(=O)N2CCCC2)ccc1Cl,10.5% (inactive)
13,FC(F)(F)c1cccc(OCC2CNC(=S)O2)c1 (centres undefined),-12.3% (inactive)
14,CCN1CCN(c2oc(COc3ccc(Cl)cc3)nc2C#N)CC1,78.5% (inactive)
15,CCOC(=O)C1CCN(C(=O)c2cc3cc(Cl)ccc3[nH]2)CC1,-3.28% (inactive)
16,COc1ccccc1N1CCN(C(=O)c2cc(=O)c3c(C)cc(C)cc3o2)CC1,-5.38% (inactive)
17,CC(=O)Nc1ccc(S(=O)(=O)NCC2(N3CCOCC3)CCCCC2)cc1,-7.69% (inactive)
18,COc1ccc(-c2cc(C(F)(F)F)c(C#N)c(SCC(=O)O)n2)cc1OC,24.6% (inactive)
19,CC1CC(C)CN(C(=O)COC(=O)c2c[nH]c3ccccc23)C1 (centres undefined),5.38% (inactive)
